This passage reports growth results from PubChem BioAssay (NCI).

Among the test systems are HCT-15 colon; HT29 colon; SNB-75 CNS; SNB-19 CNS; U251 CNS; PC-3 prostate; SK-MEL-5 melanoma; UACC-62 melanoma; LOX IMVI melanoma; SK-MEL-28 melanoma; SK-MEL-2 melanoma; EKVX NSCLC; SN12C renal; UO-31 renal; TK-10 renal; ACHN renal; A498 renal; CCRF-CEM leukemia; MOLT-4 leukemia; SR leukemia.
Common to all, as to experiment: NCI-60 one-dose screen, 48 h (100 = growth as untreated, 0 = no growth, -100 = all killed)
Holding throughout (details): 10 µM unless noted

Molecules are shown by their SMILES. The panel holds about 83,000 compounds, 20% with a hit somewhere; the sample as a whole holds those more often.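 The test compound was applied at a single concentration to cells in 96-well plates for 48 hours, and percent growth was recorded.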 Unmarked numbers belong to inactive results. Activity calls are given as the source filed them. Rule for the calls: active = growth percent below 10; inactive = the rest.

On to `COc1cccc2c1-c1ccccc1C2=O`, for which the growth with HCT-15 colon is 33.3%; in the experiment with HT29 colon, 17.5%; with SNB-75 CNS, 18.1%; in the experiment with SNB-19 CNS it was 29%; in the experiment with U251 CNS, 17.8%; with PC-3 prostate, 28.1%. For the same compound, the growth is 9.97% (active) in the experiment with SK-MEL-5 melanoma; 33.3% in the experiment with UACC-62 melanoma; 40.3% in the experiment with LOX IMVI melanoma; 47.9% with SK-MEL-28 melanoma; 34.3% in the experiment with SK-MEL-2 melanoma; 40.7% in the experiment on EKVX NSCLC. Besides, the growth in the experiment on SN12C renal is 53.9%; in the experiment with UO-31 renal, 47.1%; in the experiment with TK-10 renal, 66.7%; with ACHN renal, 50%; with A498 renal, 7.69% (active); with CCRF-CEM leukemia it was 5.55% (active). Besides, the growth with MOLT-4 leukemia was 73.9%; in the experiment with SR leukemia, 40.4%.

Turning to `Cc1[nH]c(N=Nc2ccccc2)nc1N=Nc1ccccc1`, the growth is 22.8% with HCT-15 colon; 31.2% in the experiment on HT29 colon; 45.1% in the experiment with SNB-75 CNS; 47.7% with SNB-19 CNS; 15.9% with U251 CNS; 36.4% with PC-3 prostate. In addition, the growth in the experiment on SK-MEL-5 melanoma was 48.1%; in the experiment with UACC-62 melanoma it was -19.7% (active); with LOX IMVI melanoma it was 3.24% (active); in the experiment on SK-MEL-28 melanoma, 52.2%; in the experiment on SK-MEL-2 melanoma, 39.8%; with EKVX NSCLC, 20.5%. The growth with SN12C renal is 39.2%; in the experiment with UO-31 renal, -22% (active); with TK-10 renal it was 13.1%; with ACHN renal, 7.3% (active); with A498 renal, 35%; in the experiment with CCRF-CEM leukemia, -24.1% (active). Besides, the growth in the experiment with MOLT-4 leukemia is 13.8%; in the experiment on SR leukemia, 23.1%.

With `c1ccc(Sc2ncccn2)nc1`, the growth was 102% in the experiment with HCT-15 colon; 101% in the experiment on HT29 colon; 72.5% with SNB-75 CNS; 89.9% with SNB-19 CNS; 104% in the experiment with U251 CNS; 97.9% in the experiment with PC-3 prostate. Further, the growth was 102% in the experiment on SK-MEL-5 melanoma; 93.6% with UACC-62 melanoma; 92.6% with LOX IMVI melanoma; 109% in the experiment with SK-MEL-28 melanoma; 107% with SK-MEL-2 melanoma; 106% with EKVX NSCLC. Besides, the growth in the experiment with SN12C renal is 106%; in the experiment on UO-31 renal it was 87.9%; in the experiment on TK-10 renal it was 109%; in the experiment with ACHN renal, 98.2%; with A498 renal, 92.9%; in the experiment with CCRF-CEM leukemia, 104%. Besides, the growth in the experiment with MOLT-4 leukemia is 98.4%; in the experiment with SR leukemia, 95.5%.

As to `COc1ccc(/C=C/C(=O)/C=C(/C=C/c2ccc(OC)c(OC)c2)OB(F)F)cc1OC`, the growth was 0.848% (active) in the experiment on HCT-15 colon; 3% (active) with HT29 colon; 76.8% in the experiment on SNB-75 CNS; 52.9% in the experiment on SNB-19 CNS; 8.37% (active) in the experiment with U251 CNS; 31.5% with PC-3 prostate. The growth was 56.6% with SK-MEL-5 melanoma; 52.6% with UACC-62 melanoma; 5.12% (active) in the experiment on LOX IMVI melanoma; 29.6% in the experiment on SK-MEL-28 melanoma; 76.8% in the experiment with SK-MEL-2 melanoma; 38% with EKVX NSCLC. Besides, the growth was -5.34% (active) in the experiment with SN12C renal; 40% in the experiment with UO-31 renal; 36.9% with TK-10 renal; -15.8% (active) in the experiment with ACHN renal; 95.7% in the experiment with A498 renal; -12% (active) in the experiment with CCRF-CEM leukemia. Moreover, the growth in the experiment on MOLT-4 leukemia was 1.45% (active); in the experiment with SR leukemia it was 0.197% (active).

For the compound `COc1ccc(Cl)c([N+](=O)[O-])c1`, the growth in the experiment with HCT-15 colon was 103%; with HT29 colon, 107%; in the experiment on SNB-75 CNS it was 98.2%; in the experiment with SNB-19 CNS, 103%; in the experiment with U251 CNS, 106%; in the experiment with PC-3 prostate, 105%. Moreover, the growth with SK-MEL-5 melanoma is 99.2%; in the experiment with UACC-62 melanoma it was 97%; in the experiment with LOX IMVI melanoma, 97.2%; in the experiment on SK-MEL-28 melanoma, 106%; in the experiment with SK-MEL-2 melanoma, 104%; in the experiment on EKVX NSCLC it was 103%. Also, the growth with SN12C renal was 99%; with UO-31 renal it was 90.6%; in the experiment on TK-10 renal it was 95.8%; in the experiment on ACHN renal, 107%; in the experiment with A498 renal it was 113%; in the experiment on CCRF-CEM leukemia, 109%. For the same compound, the growth in the experiment on MOLT-4 leukemia was 95.2%; with SR leukemia, 93.1%.

On to `N#Cc1ccc(N2Cc3cc(Cl)ccc3OC3=C2C(=O)N(Cc2ccc(F)cc2)C3=O)cc1`, for which the growth is -54.9% (active) in the experiment on HCT-15 colon; -59.1% (active) with HT29 colon; -3.4% (active) in the experiment on SNB-75 CNS; 57.8% with SNB-19 CNS; -61.1% (active) with U251 CNS; 11.8% in the experiment with PC-3 prostate. Besides, the growth with SK-MEL-5 melanoma is -33.1% (active); with UACC-62 melanoma it was -41.1% (active); in the experiment on LOX IMVI melanoma it was -93% (active); in the experiment on SK-MEL-28 melanoma, -64.1% (active); in the experiment with SK-MEL-2 melanoma it was -46.5% (active); in the experiment on EKVX NSCLC it was 37.4%. Besides, the growth in the experiment with SN12C renal was -24.9% (active); in the experiment with UO-31 renal it was -85.7% (active); in the experiment with TK-10 renal, -79.4% (active); with ACHN renal it was -92.9% (active); with A498 renal it was 120%; in the experiment with CCRF-CEM leukemia, -20% (active). In addition, the growth with MOLT-4 leukemia is -34.5% (active); in the experiment on SR leukemia it was -33.5% (active).

As to `O=C(Nc1cc(Nc2ncccc2-c2ncnc3nc[nH]c23)ccc1F)c1cc(C(F)(F)F)cc(C(F)(F)F)c1`, the growth was -67% (active) in the experiment with HCT-15 colon; -23.8% (active) in the experiment on HT29 colon; -39.5% (active) in the experiment on SNB-75 CNS; 13.7% with SNB-19 CNS; -12.1% (active) in the experiment with U251 CNS; -45.1% (active) in the experiment on PC-3 prostate. Further, the growth is -17.5% (active) with SK-MEL-5 melanoma; -23.6% (active) in the experiment on UACC-62 melanoma; -69.4% (active) in the experiment on LOX IMVI melanoma; -66.1% (active) with SK-MEL-28 melanoma; -40% (active) with SK-MEL-2 melanoma; 20.4% in the experiment with EKVX NSCLC. Moreover, the growth in the experiment with SN12C renal was 16.5%; with UO-31 renal, -37.4% (active); with TK-10 renal, -16.9% (active); with ACHN renal it was -7.8% (active); in the experiment with A498 renal it was -19.1% (active); in the experiment with CCRF-CEM leukemia, 2.41% (active). Besides, the results for the growth with MOLT-4 leukemia and in the experiment on SR leukemia were -33.6% (active) and -21.1% (active), respectively.

In the case of `CCc1n(Cc2ccc3ccccc3c2)c2ccccc2[n+]1Cc1ccc2ccccc2c1`, the growth in the experiment with HCT-15 colon was 101%; in the experiment with HT29 colon, 25.3%; in the experiment with SNB-75 CNS, 59%; in the experiment on SNB-19 CNS, 45.3%; with U251 CNS, 34.4%; in the experiment with PC-3 prostate it was 52.9%. Further, the growth with SK-MEL-5 melanoma was 38.8%; in the experiment on UACC-62 melanoma, 50.6%; with LOX IMVI melanoma it was 63.7%; in the experiment on SK-MEL-28 melanoma it was 69.8%; with SK-MEL-2 melanoma it was 71.6%; in the experiment with EKVX NSCLC, 76.7%. Also, the growth was 65.2% in the experiment on SN12C renal; 87.2% in the experiment on UO-31 renal; 75.5% in the experiment with TK-10 renal; 96.5% in the experiment on ACHN renal; 87.6% in the experiment on A498 renal; 63.5% in the experiment on CCRF-CEM leukemia. Further, the growth was 73.4% in the experiment with MOLT-4 leukemia and 28.4% in the experiment on SR leukemia.
